# About 7,900 targets were measured; listed, in parts, are those with a hit and a random draw of the rest. About 0.6% of all pairs of compound and target were hits. Values without a mark were called inactive.
# Columns and labels:
# Experiment in all cases: log2 fold change, soluble protein after heating vs DMSO (PISA); higher = thermal stabilisation; K562 cells, 10 uM, 30 min; active = over 0.2 and 3.5 SD of the protein, either way, in both replicates (recomputed)
# [1] = compound: CC1=C(C=C(C=C1)NC(=O)C2=CC(=CC=C2)C(C)(C)C#N)NC3=CC4=C(C=C3)N=CN(C4=O)C
# Procedure, shortened: (§1)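 K562 cells at 2×10^6 cells/mL were treated with 10 μM compound for 30 min. Aliquots were heated for 3 min across 48°C-58°C, pooled, and extracted in PBS with 0.5% NP-40 at 4°C; soluble protein was the supernatant after 21,000xg for 90 min. Soluble protein was quantified by TMTpro 16plex LC-MS/MS with channel sums equalised, and reported as log2 fold change in thermal stability against DMSO controls, with values from duplicates.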
# [2] = compound: CC1=C(C=C(C=C1)NC(=O)C2=CC(=CC=C2)N(C)C)NC(=O)C3=CC=C(C=C3)O
# Procedure, shortened: as §1
# [3] = compound: CC1=CC=C(C=C1)SC2=C3C=C(SC3=CN=C2)C(=O)N
# Procedure, shortened: as §1
# [4] = compound: CC1=NC(=CC=C1)C2=C(N=C(N2)C(C)(C)C)C3=CC4=NC=CN=C4C=C3
# Procedure, shortened: as §1
# [5] = compound: CCCCN(Cc1ccc(C(=O)NO)cc1)C(=O)Nc1ccccc1 [Nexturastat A]
# Procedure, shortened: as §1
# [6] = compound: CCCS(=O)(=O)Nc1ccc(F)c(C(=O)c2c[nH]c3ncc(-c4ccc(Cl)cc4)cc23)c1F [vemurafenib]
# Procedure, shortened: as §1
# [7] = compound: CCCS(=O)(=O)Nc1ccc(F)c(C(=O)c2c[nH]c3ncc(Cl)cc23)c1F
# Procedure, shortened: as §1
# [8] = compound: CCCc1cc(C)[nH]c(=O)c1CNC(=O)c1cc(-c2ccnc(N3CCN(C)CC3)c2)cc2c1cnn2C(C)C
# Procedure, shortened: as §1
# [9] = compound: CCN(CC)Cc1ccc2cc(COC(=O)Nc3ccc(C(=O)NO)cc3)ccc2c1 [givinostat]
# Procedure, shortened: as §1
# [10] = compound: CCN(CCCOc1ccc2c(Nc3cc(CC(=O)Nc4cccc(F)c4)[nH]n3)ncnc2c1)CCOP(=O)(O)O [barasertib]
# Procedure, shortened: as §1
# [11] = compound: CC[C@@H]1C(=O)N(C)c2cnc(Nc3ccc(C(=O)NC4CCN(C)CC4)cc3OC)nc2N1C1CCCC1
# Procedure, shortened: as §1
# [12] = compound: CC[C@@H]1C(=O)N(C)c2cnc(Nc3ccc(C(=O)N[C@H]4CC[C@H](N5CCN(CC6CC6)CC5)CC4)cc3OC)nc2N1C(C)C [volasertib]
# Procedure, shortened: as §1
# [13] = compound: CC[C@H](C)N1C=C(C2=C(C=C(C=C21)C3=CN=C(C=C3)N4CCNCC4)C(=O)NCC5=C(C=C(NC5=O)C)C)C
# Procedure, shortened: as §1
# [14] = compound: CC[C@H](C)[C@@H](C(=O)N[C@@H]([C@@H](C)O)C(=O)N[C@@H](CC(C)C)C(=O)[C@]1(CO1)C)NC(=O)[C@H]([C@@H](C)CC)N(C)C(=O)C [epoxomicin]
# Procedure, shortened: as §1
# [15] = compound: CCn1c(C(=O)N(C2CC2)C2CC2)cc2c3c(ncn3C)c(Nc3cc(C)n(C)n3)nc21
# Procedure, shortened: as §1
# [16] = compound: CCn1cc(-c2ccnc3[nH]c(-c4cccc(CN(C)C)c4)cc23)c(-c2ccc(NC(=O)N(C)C)cc2)n1
# Procedure, shortened: as §1
# [17] = compound: CN(C)CC(=O)Nc1ccc2[nH]c(=O)c3ccccc3c2c1
# Procedure, shortened: as §1
# [18] = compound: CN(CCOC1=CC=C(C=C1)C[C@H]2C(=O)NC(=O)S2)C3=CC=CC=N3 (racemic) [rosiglitazone]
# Procedure, shortened: as §1
# [19] = compound: CN1C2=C(C3=C1C(=O)N(N=C3)CC4=CC(=CC=C4)N)SC(=C2)S(=O)C
# Procedure, shortened: as §1
# [20] = compound: CN1CCC(CNc2ccc3ncc(-c4cccc(OC(F)(F)F)c4)n3n2)CC1
# Procedure, shortened: as §1
# Sequence of UniProt O94822 (O94822 whole entry, looked up): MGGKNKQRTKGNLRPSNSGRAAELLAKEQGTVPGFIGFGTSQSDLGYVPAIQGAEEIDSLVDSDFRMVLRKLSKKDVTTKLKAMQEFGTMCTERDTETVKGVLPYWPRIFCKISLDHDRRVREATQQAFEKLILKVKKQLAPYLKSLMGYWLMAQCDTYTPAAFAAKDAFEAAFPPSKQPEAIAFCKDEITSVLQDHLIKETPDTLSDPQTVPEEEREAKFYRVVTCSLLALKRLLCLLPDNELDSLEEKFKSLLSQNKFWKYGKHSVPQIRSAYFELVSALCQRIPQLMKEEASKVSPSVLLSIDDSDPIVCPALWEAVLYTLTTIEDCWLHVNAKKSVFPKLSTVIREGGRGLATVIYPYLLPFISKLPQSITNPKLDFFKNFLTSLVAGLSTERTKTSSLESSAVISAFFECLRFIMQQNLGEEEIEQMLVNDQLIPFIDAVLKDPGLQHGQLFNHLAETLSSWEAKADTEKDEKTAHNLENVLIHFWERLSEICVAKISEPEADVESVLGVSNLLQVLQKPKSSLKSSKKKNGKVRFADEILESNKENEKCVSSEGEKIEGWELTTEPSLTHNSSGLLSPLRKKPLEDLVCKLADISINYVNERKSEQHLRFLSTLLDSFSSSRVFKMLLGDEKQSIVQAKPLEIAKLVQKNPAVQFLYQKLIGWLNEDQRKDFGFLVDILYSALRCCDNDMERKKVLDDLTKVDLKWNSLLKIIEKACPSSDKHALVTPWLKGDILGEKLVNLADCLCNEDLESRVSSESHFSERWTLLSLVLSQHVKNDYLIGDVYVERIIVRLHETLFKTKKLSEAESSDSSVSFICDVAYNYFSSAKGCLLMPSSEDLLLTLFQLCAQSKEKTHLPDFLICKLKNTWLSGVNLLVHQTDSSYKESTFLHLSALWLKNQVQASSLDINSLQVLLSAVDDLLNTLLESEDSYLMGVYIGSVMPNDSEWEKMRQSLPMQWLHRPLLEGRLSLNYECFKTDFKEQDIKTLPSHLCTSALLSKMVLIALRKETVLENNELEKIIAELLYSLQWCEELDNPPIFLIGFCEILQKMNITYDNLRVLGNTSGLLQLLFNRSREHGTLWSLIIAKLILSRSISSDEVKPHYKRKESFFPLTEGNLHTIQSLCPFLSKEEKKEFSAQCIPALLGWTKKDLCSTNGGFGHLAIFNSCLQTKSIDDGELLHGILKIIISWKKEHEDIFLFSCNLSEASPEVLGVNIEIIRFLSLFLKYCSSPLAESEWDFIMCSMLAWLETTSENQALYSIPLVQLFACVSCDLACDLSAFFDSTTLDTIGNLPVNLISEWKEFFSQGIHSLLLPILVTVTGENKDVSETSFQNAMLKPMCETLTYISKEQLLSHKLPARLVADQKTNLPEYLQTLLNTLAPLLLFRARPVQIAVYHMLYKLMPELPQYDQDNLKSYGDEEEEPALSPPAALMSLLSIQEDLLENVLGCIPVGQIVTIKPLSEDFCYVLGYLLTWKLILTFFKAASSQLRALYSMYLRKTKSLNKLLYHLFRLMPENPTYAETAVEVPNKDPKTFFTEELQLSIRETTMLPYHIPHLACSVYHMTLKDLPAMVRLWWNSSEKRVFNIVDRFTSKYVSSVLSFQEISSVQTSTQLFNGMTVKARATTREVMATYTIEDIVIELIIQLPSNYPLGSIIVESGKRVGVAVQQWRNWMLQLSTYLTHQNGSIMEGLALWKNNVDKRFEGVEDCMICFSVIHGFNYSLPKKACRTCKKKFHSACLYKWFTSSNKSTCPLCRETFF
# Sequence of UniProt Q6P1A2 (Q6P1A2 whole entry, looked up): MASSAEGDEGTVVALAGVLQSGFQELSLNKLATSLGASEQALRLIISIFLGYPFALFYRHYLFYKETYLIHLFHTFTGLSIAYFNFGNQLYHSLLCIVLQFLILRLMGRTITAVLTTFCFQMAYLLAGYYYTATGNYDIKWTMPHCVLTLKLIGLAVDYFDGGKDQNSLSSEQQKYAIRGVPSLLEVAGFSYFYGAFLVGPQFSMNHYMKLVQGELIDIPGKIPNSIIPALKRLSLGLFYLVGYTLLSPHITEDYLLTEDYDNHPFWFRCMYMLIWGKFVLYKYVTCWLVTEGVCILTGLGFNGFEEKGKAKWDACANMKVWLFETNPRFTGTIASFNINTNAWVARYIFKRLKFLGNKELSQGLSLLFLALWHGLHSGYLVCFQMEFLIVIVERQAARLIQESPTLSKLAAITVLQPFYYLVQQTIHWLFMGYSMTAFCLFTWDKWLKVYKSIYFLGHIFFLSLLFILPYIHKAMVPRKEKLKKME
# Sequence of UniProt Q99661 (Q99661 whole entry, looked up): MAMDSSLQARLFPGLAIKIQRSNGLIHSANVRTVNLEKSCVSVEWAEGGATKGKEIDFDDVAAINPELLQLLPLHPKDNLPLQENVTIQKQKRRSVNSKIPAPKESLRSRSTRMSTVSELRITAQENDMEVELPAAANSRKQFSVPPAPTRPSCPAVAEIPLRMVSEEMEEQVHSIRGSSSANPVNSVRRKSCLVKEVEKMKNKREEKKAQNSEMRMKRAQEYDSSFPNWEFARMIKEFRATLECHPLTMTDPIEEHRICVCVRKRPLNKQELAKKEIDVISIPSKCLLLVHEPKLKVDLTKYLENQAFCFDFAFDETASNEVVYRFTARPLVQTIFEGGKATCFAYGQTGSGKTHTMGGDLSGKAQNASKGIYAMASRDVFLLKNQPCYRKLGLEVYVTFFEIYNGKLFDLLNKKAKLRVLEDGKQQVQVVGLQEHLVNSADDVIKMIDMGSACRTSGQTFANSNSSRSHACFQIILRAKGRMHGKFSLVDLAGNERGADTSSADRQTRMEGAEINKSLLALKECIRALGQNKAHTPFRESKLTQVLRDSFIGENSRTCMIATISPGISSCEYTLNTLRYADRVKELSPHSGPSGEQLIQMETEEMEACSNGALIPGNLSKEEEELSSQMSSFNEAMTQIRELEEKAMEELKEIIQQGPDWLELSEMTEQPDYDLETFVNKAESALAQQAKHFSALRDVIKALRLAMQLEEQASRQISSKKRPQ
# Sequence of UniProt Q32MZ4 (Q32MZ4 whole entry, looked up): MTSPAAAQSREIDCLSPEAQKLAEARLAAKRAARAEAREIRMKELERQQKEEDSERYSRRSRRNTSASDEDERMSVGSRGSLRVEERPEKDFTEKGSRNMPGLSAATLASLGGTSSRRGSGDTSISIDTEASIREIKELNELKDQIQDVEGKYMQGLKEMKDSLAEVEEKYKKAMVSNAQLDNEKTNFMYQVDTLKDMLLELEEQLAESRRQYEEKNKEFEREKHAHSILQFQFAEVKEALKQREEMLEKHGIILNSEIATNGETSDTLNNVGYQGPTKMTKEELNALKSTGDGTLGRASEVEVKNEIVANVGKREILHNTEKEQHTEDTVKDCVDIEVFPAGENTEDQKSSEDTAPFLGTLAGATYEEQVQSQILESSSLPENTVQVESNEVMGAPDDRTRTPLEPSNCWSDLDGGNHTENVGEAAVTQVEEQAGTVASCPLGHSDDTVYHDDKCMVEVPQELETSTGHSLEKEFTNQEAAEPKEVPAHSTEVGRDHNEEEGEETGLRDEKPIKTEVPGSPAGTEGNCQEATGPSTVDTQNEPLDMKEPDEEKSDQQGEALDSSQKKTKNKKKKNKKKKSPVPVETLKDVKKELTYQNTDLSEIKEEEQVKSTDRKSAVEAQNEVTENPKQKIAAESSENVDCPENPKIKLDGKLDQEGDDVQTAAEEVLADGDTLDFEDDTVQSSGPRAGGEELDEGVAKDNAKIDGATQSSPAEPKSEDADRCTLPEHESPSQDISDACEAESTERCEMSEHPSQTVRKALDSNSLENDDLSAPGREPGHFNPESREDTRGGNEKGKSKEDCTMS
# Sequence of UniProt P14174 (P14174 whole entry, looked up): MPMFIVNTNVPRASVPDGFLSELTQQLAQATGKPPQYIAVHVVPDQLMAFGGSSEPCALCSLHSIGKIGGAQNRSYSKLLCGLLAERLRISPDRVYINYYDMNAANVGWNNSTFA
# Sequence of UniProt P23368 (P23368 whole entry, looked up): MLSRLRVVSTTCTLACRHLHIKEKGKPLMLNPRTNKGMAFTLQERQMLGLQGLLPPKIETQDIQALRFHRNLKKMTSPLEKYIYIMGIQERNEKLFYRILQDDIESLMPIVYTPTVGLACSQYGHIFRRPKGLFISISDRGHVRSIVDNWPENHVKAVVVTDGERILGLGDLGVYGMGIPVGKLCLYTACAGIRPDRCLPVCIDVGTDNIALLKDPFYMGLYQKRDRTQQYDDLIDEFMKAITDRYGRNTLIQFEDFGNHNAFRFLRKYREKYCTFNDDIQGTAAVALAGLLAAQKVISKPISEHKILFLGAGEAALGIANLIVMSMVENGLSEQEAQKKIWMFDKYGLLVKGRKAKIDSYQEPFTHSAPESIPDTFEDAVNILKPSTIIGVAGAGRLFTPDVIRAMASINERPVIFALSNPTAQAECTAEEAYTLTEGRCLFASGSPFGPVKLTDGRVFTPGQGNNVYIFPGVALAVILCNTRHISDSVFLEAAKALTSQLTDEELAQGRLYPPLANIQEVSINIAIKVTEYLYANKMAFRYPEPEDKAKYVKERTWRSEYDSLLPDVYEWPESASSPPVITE
Target,log2 fold change [1],log2 fold change [2],log2 fold change [3],log2 fold change [4],log2 fold change [5],log2 fold change [6],log2 fold change [7],log2 fold change [8],log2 fold change [9],log2 fold change [10],log2 fold change [11],log2 fold change [12],log2 fold change [13],log2 fold change [14],log2 fold change [15],log2 fold change [16],log2 fold change [17],log2 fold change [18],log2 fold change [19],log2 fold change [20]
ME2 (UniProt P23368),-0.01,-0.057,-0.044,-0.017,0.015,0.011,0.002,0.022,0.027,0.018,0.164,0.445 (active),0.006,0.108,-0.012,-0.015,-0.002,0.016,-0.02,0.145
KIF2C (UniProt Q99661),0.012,-0.038,0.057,0.067,0.02,0.087,0.053,0.03,0.016,0.053,-0.037,-0.357 (active),0.084,0.019,-0.042,-0.063,0.09,0.057,0.003,-0.06
LNPEP (UniProt Q9UIQ6),0.018,0.03,0.01,-0.009,-0.051,-0.013,0.015,0.008,0.014,-0.009,0.004,-0.182,-0.016,0.014,0.016,-0.02,0.012,0.016,-0.025,0.024
KIF13A isoform 4 (UniProt Q9H1H9),0.035,–,–,–,–,–,–,–,–,–,–,–,–,–,–,–,–,–,–,–
MIF (UniProt P14174),0.056,-0.014,0.056,0.098,-0.29,-0.009,-0.047,-0.076,-0.113,-0.009,0.025,0.021,-0.096,0.454 (active),0.015,0.081,0.025,-0.012,-0.038,0.211
LPCAT3 (UniProt Q6P1A2),0.289 (active),-0.029,0.052,0.033,-0.226,-0.019,0.036,0.089,0.031,-0.005,0.146,-0.026,-0.008,-0.005,0.062,-0.063,0.087,-0.042,-0.093,-0.202
LRRFIP1 (UniProt Q32MZ4),-0.024,0.003,-0.012,-0.01,0.005,-0.019,-0.027,-0.002,0.014,0.004,0.06,0.099,-0.075,-0.019,0.019,0.028,-0.004,-0.007,0.011,0.013
LTN1 isoform 3 (UniProt O94822),-0.013,-0.031,-0.008,-0.006,0.104,0.039,0.058,0.017,0.065,0.042,-0.16,-0.459 (active),0.079,-0.012,-0.075,-0.019,0.043,0.05,0.06,-0.498 (active)

# Reference: the supplement of paper PMC10849652
